High-throughput results deposited in PubChem BioAssay by National Center for Advancing Translational Sciences (NCATS).
This is a sample that favours compounds with a hit; in the whole collection about 12% have one here.
Shiga inhibitor: Shiga toxin inhibition; Vero cells, Shiga toxin protein synthesis inhibition reporter; inhibition, % at 38.7 µM; 9.2% of 290,000 active; in the data active = inhibition mostly above about 28%, no sharp cut-off; inactive = mostly below about 43%; note: 0% is about no effect
CHX counter: affects cycloheximide protein synthesis inhibition readout, counter-screen | cell reporter, cycloheximide protein synthesis inhibition counterscreen | max response, % | 12% of 300,000 active | AID 2314; in the data active = max response mostly above about 13%, no sharp cut-off; inactive = mostly below about 14%; note: read at 38.3 µM for the half of the compounds with a filed dose; 0% is about no effect
FMDV antiviral: blocks foot and mouth disease virus. Potency, µM (top dose mostly 57.9 µM), for the others: at the top dose activity change, negative = inhibition, usual class: inhibitors. 1.2% of 410,000 active. FMDV antiviral cell-based qHTS. AID 1159524; calls by dose curve; tested in HEK293T cells; note: read-out not given here; potency is the fitted concentration of half-maximal effect; % is set by controls: 0 for no effect and ±100 for the full control effect; nearly all actives have a fitted effect of over 45% in size
Sm TGR block: inhibitors of Schistosoma mansoni thioredoxin glutathione reductase; Q962Y6; purified TGR, DTNB reduction, TNB absorbance 405 nm; Potency, µM (doses to about 114 µM), inactives show at the highest dose activity change, negative = inhibition, usual class: inhibitors; 3% of 360,000 active; AID 485364; active = well fitted inhibition curve with a large enough effect; inconclusive = small, poorly fitted or top-dose-only effect; inactive = no such curve, though single readings can be large or run the other way; note: potency is the fitted concentration of half-maximal effect; % is set by controls: 0 for no effect and ±100 for the full control effect; nearly all actives have a fitted effect of over 60% in size
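TGR 20 nM + NADPH 100 uM (dispensed conc.), cpd preinc 15 min RT; start with NADPH (500 uM addition) then DTNB (15 mM addition). Kinetic TNB absorbance, 405 nm filter. Four-parameter Hill fit across titration.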
Numbers without * were called inactive; [ ] = remark or other dose.

How did O=C(N/N=C/C(c1ccccc1)c1ccccc1)c1ccccc1F do in these assays?
Shiga inhibitor: 43.0; CHX counter: 48.8*; FMDV antiviral: -14.9%; Sm TGR block: 8.7%

Results for O=C(Nc1cccc(F)c1)N1CCC2(CC1)CCN(C(=O)c1csnn1)CC2 ?
FMDV antiviral: -6.0%

Results for COc1ccccc1CCNC(=O)C(=O)NCC(c1cccs1)S(=O)(=O)c1ccccc1 (stereo not given) ?
FMDV antiviral: inconclusive; Sm TGR block: -15.1%

Results for Cc1cc(C)c(Cn2c(C)c(CNCc3ccccc3C)c(C(=O)O)c2C)c(C)c1 ?
FMDV antiviral: -0.7%; Sm TGR block: -22.0%

What do the screens show for `CN(C(=O)Nc1ccc(Cl)cc1Cl)C1CCCC1`?
Shiga inhibitor: 44.2*; CHX counter: 18.5*; FMDV antiviral: 7.4%; Sm TGR block: 10.6%

What do the screens show for `CC1=CC(C)(C)Nc2ccc(OC(=O)C(C)N3C(=O)c4ccccc4C3=O)cc21` (stereo not given)?
Shiga inhibitor: -36.4; CHX counter: 0.9; FMDV antiviral: 28.2µM*; Sm TGR block: -9.7%

How did Cc1ccc(CSC2=NC(C)(C)Nc3ccccc32)c(C)c1 do in these assays?
FMDV antiviral: -20.3%; Sm TGR block: -8.7%

What do the screens show for `N/C(=N\OC(=O)Cc1ccccc1[N+](=O)[O-])c1ccncc1`?
Shiga inhibitor: -6.9; CHX counter: -1.5; FMDV antiviral: -5.6%; Sm TGR block: 5.1%

Results for Cc1oc(-c2ccccc2F)nc1CS(=O)(=O)CC(=O)N1CCOCC1 ?
Shiga inhibitor: 6.4; CHX counter: -7.9; FMDV antiviral: -0.9%; Sm TGR block: 44.7µM*

Results for N#Cc1nc(-c2ccccc2Cl)oc1NCC1CCCO1 (stereo not given) ?
Shiga inhibitor: 90.6*; CHX counter: 16.3; FMDV antiviral: -7.3%; Sm TGR block: 78.0%

Results for COc1ccc(-c2cc3nc(C)cc(NCCO)n3n2)cc1 ?
Shiga inhibitor: 23.8; CHX counter: 22.4*; Sm TGR block: 16.6%

Results for O=C(/C=C/c1ccc(-c2cccc([N+](=O)[O-])c2)o1)N1CCOCC1 ?
Shiga inhibitor: 145.5*; CHX counter: 31.1*; FMDV antiviral: 62.8%; Sm TGR block: 39.8µM*

Results for COc1ccc(CNc2ccccc2SC)cc1OC ?
Shiga inhibitor: 33.2; CHX counter: 36.6*; Sm TGR block: 6.0%

How did CCOC(=O)c1c(NC(=O)c2cc(-c3ccc(Br)cc3)on2)sc(C)c1C do in these assays?
FMDV antiviral: 7.9%; Sm TGR block: -0.1%

Results for CN(Cc1ccc(F)cc1)S(=O)(=O)c1nnc(NC(=O)c2ccccc2Cl)s1 ?
FMDV antiviral: 13.4%; Sm TGR block: 1.0%

How did CC1CCCCN1C(=O)CSc1nnc(-c2ccc(Cl)s2)o1 (stereo not given) do in these assays?
Shiga inhibitor: 88.4*; CHX counter: 27.9*; FMDV antiviral: 12.7%; Sm TGR block: 2.3%

What do the screens show for `Cc1nc(Oc2ccccc2)c2ccsc2n1`?
Shiga inhibitor: 17.2; CHX counter: 19.6; FMDV antiviral: -2.8%; Sm TGR block: -2.0%

What do the screens show for `Cc1c(CNC2CCCCCC2)c(C(=O)O)c(C)n1Cc1c(F)cccc1Cl`?
FMDV antiviral: -0.2%; Sm TGR block: -0.2%

Results for COc1ccc(NC(=O)c2cc(OC)c(OC)c(OC)c2Br)cc1OC ?
Shiga inhibitor: 4.0; CHX counter: -3.7; FMDV antiviral: 0.0%; Sm TGR block: -0.4%

Results for O=C(CSc1cccc[n+]1[O-])c1cc2ccccc2o1 ?
Shiga inhibitor: 139.5*; CHX counter: 130.8*; FMDV antiviral: 51.0%; Sm TGR block: 17.2%[11.4 µM]

How did CNc1oc(/C=C/c2cccc(OC)c2)nc1C#N do in these assays?
Shiga inhibitor: 99.0*; CHX counter: 34.8*; FMDV antiviral: 32.6%; Sm TGR block: 0.0%
